Screening data deposited in PubChem by National Center for Advancing Translational Sciences (NCATS).
The list is not random: actives were taken first. Their share in the collection is about 2.3%.
MARV entry inh: qHTS for inhibitors of binding or entry into cells for Marburg Virus | Marburg virus pseudotyped entry inhibition, cell reporter | Potency, µM (series often up to 37.8 µM), for inactives: at the highest dose activity change, negative = inhibition, actives largely listed as inhibitors | 300,000 tested, 1.8% active; calls by dose curve; tested in HEK293 cells
Lassa entry inh: qHTS for Inhibitors of binding or entry into cells for Lassa Virus | Potency, µM (series often up to 37.9 µM), inactives show at the top dose activity change, negative = inhibition, actives largely listed as inhibitors | 300,000 tested, 1.2% active | AID 540256, 2011 | Lassa virus pseudotype entry inhibition, cell reporter; calls by dose curve; tested in HEK293 cells; further: nearly all actives have a fitted effect of over 50% in size
AmpC inh no detg: qHTS Inhibitors of AmpC Beta-Lactamase (assay without detergent) | AmpC nitrocefin hydrolysis, absorbance 480 nm, 0.0001% Triton | Potency, µM (series often up to 57.1 µM), for inactives: top-dose activity change, negative = inhibition, hits mostly inhibitors | P00811 | 330,000 tested, 0.52% active;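 further: plate controls were no compound for no effect and no enzyme for full effect; nearly all actives have a fitted effect of over 20% in size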
Target sequence (P00811 whole entry, looked up): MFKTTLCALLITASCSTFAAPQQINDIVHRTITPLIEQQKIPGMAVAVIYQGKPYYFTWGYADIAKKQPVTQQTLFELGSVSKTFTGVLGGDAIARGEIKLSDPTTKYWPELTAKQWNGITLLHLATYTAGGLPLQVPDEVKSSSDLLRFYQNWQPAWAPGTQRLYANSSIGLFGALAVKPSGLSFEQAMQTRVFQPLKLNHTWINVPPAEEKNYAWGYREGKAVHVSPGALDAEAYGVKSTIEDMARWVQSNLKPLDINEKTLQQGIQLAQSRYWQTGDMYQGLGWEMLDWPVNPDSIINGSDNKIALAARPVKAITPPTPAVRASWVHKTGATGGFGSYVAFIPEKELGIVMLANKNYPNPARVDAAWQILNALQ
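AmpC (5.3 nM in the dispensed reagent) in 20 mM phosphate pH 7.0 with 0.01% (detergent screen) or 0.0001% Triton X-100 was preincubated with compounds for 15 min at room temperature. Nitrocefin was then added from an 800 uM solution, and hydrolysis was followed at 480 nm.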
AMA1 RON2 block: qHTS for Inhibitors of AMA1-RON; Towards Development of Antimalarial Drug Lead: Primary Screen; Plasmodium falciparum AMA1 (3D7) - RON2 peptide interaction; AlphaScreen AMA1-biotinylated RON2 peptide binding; Potency, µM (top dose mostly 58.2 µM), for the others: at the top dose activity change, negative = inhibition, most hits filed as inhibitors; 360,000 tested, 0.2% active; AID 720542, 2013;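 further: 0% = vehicle wells and -100% = peptide control; nearly all actives have a fitted effect of over 45% in size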
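AMA1 (3D7) with his tag at 25 nM final met compounds first, then biotinylated RON2 peptide at 25 nM; detection used donor plus acceptor beads, 10 µg/mL apiece, read by AlphaScreen after 30 min at room temperature.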
AmpC detergent: qHTS Inhibitors of AmpC Beta-Lactamase (assay with detergent) | P00811 | AmpC hydrolysis of nitrocefin, absorbance 480 nm, 0.01% Triton | Potency, µM (titrated, usually from 114 µM), inactives show top-dose activity change, negative = inhibition, actives largely listed as inhibitors | 370,000 tested, 0.041% active;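 further: 0% = no-compound wells and -100% = no-enzyme wells; nearly all actives have a fitted effect of over 25% in size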
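20 mM phosphate pH 7.0 + 0.01% (detergent screen) or 0.0001% Triton X-100; 5.3 nM AmpC reagent; cpd preinc 15 min RT; nitrocefin (800 uM stock) to start; A480 q20 s × 4 min; Activity was normalised to no-enzyme and no-compound control wells.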
* hit, by the source's call; ? = inconclusive; . = no result shown; [ ] = another dose, or the depositor's remark. Unless noted, the call rests on the fitted dose curve; in most records, active means well fitted curve in the direction sought with a large enough effect; inconclusive means small, poorly fitted or top-dose-only effect, or another doubt; inactive means no such curve, though single readings can be large; an effect the other way counts as inactive or inconclusive. Unless noted, on the % scale 0 is the no-effect control and ±100 the full control effect; potency means the concentration at half of the fitted maximal effect.

SMILES	MARV entry inh	Lassa entry inh	AmpC inh no detg	AMA1 RON2 block	AmpC detergent
c1ccc(C(c2nnnn2C2CCCC2)N2CCN(c3ccccc3)CC2)cc1 (stereo not given)	?	18.3µM*	-14.7%	-14.4%	-13.7%
CC(=O)Nc1ccc(S(=O)(=O)N2CCN(CCC#N)CC2)cc1	.	.	44.7µM*	3.4%	?
N#CC1=C(N)Nc2nc3ccccc3n2C1c1ccc(Cl)cc1 (stereo not given)	3.2%	7.1%	12.6µM*	9.2%	?
COc1cccc(C(=O)Nc2ccc(Oc3cccc(C(F)(F)F)c3)nc2)c1	8.91µM*	?	-32.1%	5.0%	-6.2%
COc1cccc(CNC(=O)c2ccc(CS(=O)Cc3ccc(Cl)cc3)o2)c1 (stereo not given)	.	-21.1%[46.1 µM]	.	.	13.8%
CCc1ccc(NC(=O)CSc2nc(=O)n(Cc3ccncc3)c3c2CCC3)cc1	.	13.0%[46.1 µM]	.	.	-0.2%
Cc1ccc(C(=O)c2cnc3cc4c(cc3c2S(=O)(=O)c2ccccc2)OCCO4)cc1	7.08µM*	-1.9%	-11.3%	-8.9%[11.6 µM]	-4.1%
Cc1cccc(COCC(Cc2ccccc2)N2CCN(C(=O)c3ccc(Cl)c(Cl)c3)CCC2=O)c1 (stereo not given)	-44.8%	14.6µM*	150.0%	-5.6%	?
Cc1csc2nc(COC(=O)c3cccc(NC(=O)c4cccc(Cl)c4)c3)cc(=O)n12	.	0.5%[46.1 µM]	.	.	1.2%
CCN1CCN(c2ccc(S(=O)(=O)N3CCCCC3)cc2NC(=O)/C=C/c2ccc(F)cc2)CC1	?	-15.2%[46.1 µM]	146.5%	-20.9%	?
COc1cccc(/C=N/NC(=O)c2c(-c3ccccc3)noc2C)c1O	11.2µM*	10µM*	?	81.9%	-12.7%
Cc1ccccc1NC(=O)c1ccc(F)c(S(=O)(=O)N(C)C2CCCCC2)c1	.	?	.	.	2.8%
Cc1[nH]c2ccccc2c1/C=N\NC(=O)c1ccccc1Cl	.	.	.	9.5%	.
O=C(OCc1ccco1)c1ccc2c(c1)N(Cc1cccc(F)c1)C(=O)c1ccccc1S2	.	?	.	.	-2.1%
CCc1ccc(OCC(=O)NCC(c2ccc(OC)cc2)N2CCOCC2)cc1 (stereo not given)	11.1%[46.1 µM]	1.8%[46.1 µM]	.	.	-0.5%
COCCCNCCCOc1ccc(C)cc1Br	?	?	3.9%	-10.4%	-17.9%
CCn1c(=S)sc2c(=O)n(CC(=O)Nc3ccc(C(C)=O)cc3)c(C)nc21	.	.	-27.6%	14.0%	-6.4%
Clc1ccccc1Nc1nnc(-c2ccncc2)s1	?	5.01µM*	-30.2%	-4.6%	-0.7%
CC(C)NC(=S)N/N=C/c1sc(N2CCCCC2)nc1-c1cccs1	?	-7.4%	-6.3%	17.7%[11.6 µM]	-12.0%
COc1ccc(C(=O)c2ccc(Cl)cc2)cc1	12.5%	3.7%	-16.9%	15.7%	-7.8%
CCN1CCN(c2ccc(S(=O)(=O)N3CCCCC3)cc2NC(=O)/C=C/c2ccc(OC(F)F)cc2)CC1	?	6.31µM*	194.5%	-23.6%	0.0%
Brc1cccc(-c2nc3cccnc3nc2-c2cccc(Br)c2)c1	.	.	4.3%	-0.8%	?
O=C(Nc1nc2cc3c(cc2s1)OCO3)C1=COCCO1	0.651µM*	?	-19.0%	-2.9%	-1.4%
CCOc1cccc(-c2cc(C(=O)N/N=C/c3ccc(OC)c(CN4CCOCC4)c3)c3ccccc3n2)c1	8.2µM*	?	159.1%	-25.2%	0.2%
Cc1ccc(Nc2cc(C)nc(-n3nc(C)cc3C)n2)cc1	.	?	.	.	-8.1%
Cc1nn(CC(=O)Nc2ccc(C(C)C)cc2)c(=O)c2c(C)n(-c3ccc(Cl)cc3)nc12	.	3.5%[46.1 µM]	.	.	0.3%
CCOC(=O)c1cc2c(ccn2C)n1CC(=O)N1C(C)CCCC1C (stereo not given)	.	.	2.4%	6.7%	8.1%
